The values below come from the supplement of paper PMC10849652.

Test in all cases: log2 fold change, soluble protein after heating vs DMSO (PISA); higher = thermal stabilisation; K562 cells, 10 uM, 30 min; active = over 0.2 and 3.5 SD of the protein, either way, in both replicates (recomputed)
Compound in assay [1]: C1=CC=C(C=C1)[C@H](COC2=CC3=C(C=C2)NC(=O)N3)NC(=O)C4=CC=CN(C4=O)CC5=CC(=C(C=C5)F)F
A digest of the protocol:
(§1)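 K562 cells at 2×10^6 cells/mL were treated for 30 min with 10 μM compound, and aliquots were heated for 3 min over 48°C-58°C before pooling. Extraction used PBS with 0.5% NP-40 at 4°C, and soluble protein was the supernatant after 21,000xg for 90 min, measured by TMTpro 16plex LC-MS/MS with channel sums equalised. Thermal stability values, relative to control samples and from duplicates, are log2 fold changes.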

Compound in assay [2]: CC1=C(SC2=C1C(=N[C@H](C3=NN=C(N32)C)CC(=O)N)C4=CC=C(C=C4)Cl)C
The gist of the method:
as §1

Compound in assay [3]: CC1=C2C(=CC=C1)N=C(N(C2=O)C3=CC=CC=C3C)CN4C=NC5=C(N=CN=C54)N
A digest of the protocol:
as §1

Compound in assay [4]: Cc1sc2c(c1C)C(c1ccc(Cl)cc1)=N[C@@H](CC(=O)OC(C)(C)C)c1nnc(C)n1-2
A digest of the protocol: as §1

Compound in assay [5]: c1ccc([C@@H]2C[C@H]2NC2CCNCC2)cc1
The gist of the method: as §1

Of roughly 7,900 targets only a part is listed; those with a hit were picked by preference. About 0.6% of all pairs of compound and target were hits. Unmarked numbers belong to inactive results.

UniProt Q10471, sequence (Q10471 whole entry, looked up): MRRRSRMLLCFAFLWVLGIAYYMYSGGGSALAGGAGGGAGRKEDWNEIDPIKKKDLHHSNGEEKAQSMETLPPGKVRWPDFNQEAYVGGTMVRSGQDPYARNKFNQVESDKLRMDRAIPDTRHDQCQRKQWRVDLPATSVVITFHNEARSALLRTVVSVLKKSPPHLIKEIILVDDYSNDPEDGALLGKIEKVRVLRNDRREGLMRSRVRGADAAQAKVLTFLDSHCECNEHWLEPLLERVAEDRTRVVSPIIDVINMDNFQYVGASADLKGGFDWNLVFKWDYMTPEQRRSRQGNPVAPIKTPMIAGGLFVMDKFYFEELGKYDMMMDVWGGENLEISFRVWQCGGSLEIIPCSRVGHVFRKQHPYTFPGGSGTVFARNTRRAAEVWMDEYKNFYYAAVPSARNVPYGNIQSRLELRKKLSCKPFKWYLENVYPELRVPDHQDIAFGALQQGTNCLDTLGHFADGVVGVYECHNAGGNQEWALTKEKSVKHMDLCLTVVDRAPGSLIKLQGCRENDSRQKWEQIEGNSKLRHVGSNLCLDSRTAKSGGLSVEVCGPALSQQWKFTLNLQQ
UniProt P29083, sequence (P29083 whole entry, looked up): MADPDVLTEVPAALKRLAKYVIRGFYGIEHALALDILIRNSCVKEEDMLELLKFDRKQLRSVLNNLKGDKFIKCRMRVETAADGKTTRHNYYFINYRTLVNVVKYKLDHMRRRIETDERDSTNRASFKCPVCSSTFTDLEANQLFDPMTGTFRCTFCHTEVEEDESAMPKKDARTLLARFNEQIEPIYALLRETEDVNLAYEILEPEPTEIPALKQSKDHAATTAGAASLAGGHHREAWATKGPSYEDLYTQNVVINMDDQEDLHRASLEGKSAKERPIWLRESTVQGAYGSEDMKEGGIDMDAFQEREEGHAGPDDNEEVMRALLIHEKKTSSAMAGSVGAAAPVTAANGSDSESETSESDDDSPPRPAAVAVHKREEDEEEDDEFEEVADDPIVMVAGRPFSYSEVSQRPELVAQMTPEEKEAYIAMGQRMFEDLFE
UniProt Q9H0R4, sequence (Q9H0R4 whole entry, looked up): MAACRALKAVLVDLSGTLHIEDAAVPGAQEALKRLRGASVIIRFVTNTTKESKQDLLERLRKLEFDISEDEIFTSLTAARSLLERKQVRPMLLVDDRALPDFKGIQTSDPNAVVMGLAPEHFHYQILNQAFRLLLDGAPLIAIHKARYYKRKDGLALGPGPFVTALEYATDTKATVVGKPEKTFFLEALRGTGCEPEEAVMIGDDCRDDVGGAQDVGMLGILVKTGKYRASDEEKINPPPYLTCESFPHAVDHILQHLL
UniProt Q9NP66, sequence (Q9NP66 whole entry, looked up): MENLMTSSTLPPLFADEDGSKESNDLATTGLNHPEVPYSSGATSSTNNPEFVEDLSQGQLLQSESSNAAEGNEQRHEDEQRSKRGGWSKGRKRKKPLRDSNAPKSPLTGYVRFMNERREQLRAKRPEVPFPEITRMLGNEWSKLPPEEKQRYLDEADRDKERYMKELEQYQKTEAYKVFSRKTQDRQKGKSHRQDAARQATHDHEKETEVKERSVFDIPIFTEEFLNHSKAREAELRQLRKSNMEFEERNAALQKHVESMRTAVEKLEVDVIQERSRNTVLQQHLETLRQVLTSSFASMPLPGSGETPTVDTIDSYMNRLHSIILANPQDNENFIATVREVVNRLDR
UniProt P05114, sequence (P05114 whole entry, looked up): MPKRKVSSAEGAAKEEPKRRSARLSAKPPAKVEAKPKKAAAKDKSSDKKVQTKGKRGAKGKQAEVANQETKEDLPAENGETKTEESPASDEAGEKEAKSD
UniProt Q9Y5Q8, sequence (Q9Y5Q8 whole entry, looked up): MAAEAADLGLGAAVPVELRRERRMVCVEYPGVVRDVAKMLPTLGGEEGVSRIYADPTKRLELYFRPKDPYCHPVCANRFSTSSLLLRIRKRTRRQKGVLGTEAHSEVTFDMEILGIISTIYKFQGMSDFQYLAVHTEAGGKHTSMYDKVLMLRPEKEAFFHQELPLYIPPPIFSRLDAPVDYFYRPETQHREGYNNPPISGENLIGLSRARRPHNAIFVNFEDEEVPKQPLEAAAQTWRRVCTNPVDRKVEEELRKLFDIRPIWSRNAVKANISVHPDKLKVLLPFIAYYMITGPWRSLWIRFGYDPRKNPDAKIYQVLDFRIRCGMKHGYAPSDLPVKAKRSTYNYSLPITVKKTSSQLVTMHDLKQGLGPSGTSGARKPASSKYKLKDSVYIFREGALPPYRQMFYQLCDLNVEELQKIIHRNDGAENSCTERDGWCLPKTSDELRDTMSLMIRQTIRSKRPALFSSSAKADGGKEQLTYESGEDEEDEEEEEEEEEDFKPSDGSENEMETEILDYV
UniProt P50213, sequence (P50213 whole entry, looked up): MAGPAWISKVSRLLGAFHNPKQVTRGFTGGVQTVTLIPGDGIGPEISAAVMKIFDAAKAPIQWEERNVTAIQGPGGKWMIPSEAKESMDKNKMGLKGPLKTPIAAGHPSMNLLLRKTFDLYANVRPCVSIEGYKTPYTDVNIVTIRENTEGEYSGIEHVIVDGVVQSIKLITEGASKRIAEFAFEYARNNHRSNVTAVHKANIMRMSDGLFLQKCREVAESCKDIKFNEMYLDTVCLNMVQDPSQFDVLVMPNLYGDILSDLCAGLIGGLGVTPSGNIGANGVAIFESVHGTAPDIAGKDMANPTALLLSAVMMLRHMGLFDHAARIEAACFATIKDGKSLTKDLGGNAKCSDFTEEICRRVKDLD
UniProt Q9UKD1, sequence (Q9UKD1 whole entry, looked up): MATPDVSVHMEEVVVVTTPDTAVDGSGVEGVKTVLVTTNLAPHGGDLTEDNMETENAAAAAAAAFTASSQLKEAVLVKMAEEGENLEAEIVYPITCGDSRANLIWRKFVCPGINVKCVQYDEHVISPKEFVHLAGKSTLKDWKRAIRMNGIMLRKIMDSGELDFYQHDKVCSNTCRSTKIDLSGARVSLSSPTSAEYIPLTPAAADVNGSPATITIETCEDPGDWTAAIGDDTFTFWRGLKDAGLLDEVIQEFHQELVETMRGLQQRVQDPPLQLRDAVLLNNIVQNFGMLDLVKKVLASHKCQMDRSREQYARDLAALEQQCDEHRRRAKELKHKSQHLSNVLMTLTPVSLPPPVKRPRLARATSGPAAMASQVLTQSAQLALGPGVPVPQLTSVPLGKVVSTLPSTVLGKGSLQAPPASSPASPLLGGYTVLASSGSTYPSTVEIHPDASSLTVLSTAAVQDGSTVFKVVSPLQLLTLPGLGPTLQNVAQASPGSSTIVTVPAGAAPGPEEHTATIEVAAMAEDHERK
UniProt P60520, sequence (P60520 whole entry, looked up): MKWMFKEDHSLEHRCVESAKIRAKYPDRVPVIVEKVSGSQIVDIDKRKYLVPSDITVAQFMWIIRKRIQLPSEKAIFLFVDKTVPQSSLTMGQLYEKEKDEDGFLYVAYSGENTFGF
UniProt P04066, sequence (P04066 whole entry, looked up): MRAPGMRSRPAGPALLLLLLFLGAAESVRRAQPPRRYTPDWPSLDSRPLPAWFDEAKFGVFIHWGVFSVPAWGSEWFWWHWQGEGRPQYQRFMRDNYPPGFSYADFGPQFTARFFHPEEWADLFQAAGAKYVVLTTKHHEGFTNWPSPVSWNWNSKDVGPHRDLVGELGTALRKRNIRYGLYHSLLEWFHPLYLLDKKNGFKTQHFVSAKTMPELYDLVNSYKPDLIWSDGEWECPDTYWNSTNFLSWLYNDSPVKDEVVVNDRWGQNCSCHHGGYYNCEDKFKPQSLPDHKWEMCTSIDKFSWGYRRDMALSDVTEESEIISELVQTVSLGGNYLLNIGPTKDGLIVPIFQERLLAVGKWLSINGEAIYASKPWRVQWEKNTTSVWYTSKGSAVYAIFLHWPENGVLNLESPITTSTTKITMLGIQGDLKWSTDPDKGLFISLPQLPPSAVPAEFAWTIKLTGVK
UniProt P85037, sequence (P85037 whole entry, looked up): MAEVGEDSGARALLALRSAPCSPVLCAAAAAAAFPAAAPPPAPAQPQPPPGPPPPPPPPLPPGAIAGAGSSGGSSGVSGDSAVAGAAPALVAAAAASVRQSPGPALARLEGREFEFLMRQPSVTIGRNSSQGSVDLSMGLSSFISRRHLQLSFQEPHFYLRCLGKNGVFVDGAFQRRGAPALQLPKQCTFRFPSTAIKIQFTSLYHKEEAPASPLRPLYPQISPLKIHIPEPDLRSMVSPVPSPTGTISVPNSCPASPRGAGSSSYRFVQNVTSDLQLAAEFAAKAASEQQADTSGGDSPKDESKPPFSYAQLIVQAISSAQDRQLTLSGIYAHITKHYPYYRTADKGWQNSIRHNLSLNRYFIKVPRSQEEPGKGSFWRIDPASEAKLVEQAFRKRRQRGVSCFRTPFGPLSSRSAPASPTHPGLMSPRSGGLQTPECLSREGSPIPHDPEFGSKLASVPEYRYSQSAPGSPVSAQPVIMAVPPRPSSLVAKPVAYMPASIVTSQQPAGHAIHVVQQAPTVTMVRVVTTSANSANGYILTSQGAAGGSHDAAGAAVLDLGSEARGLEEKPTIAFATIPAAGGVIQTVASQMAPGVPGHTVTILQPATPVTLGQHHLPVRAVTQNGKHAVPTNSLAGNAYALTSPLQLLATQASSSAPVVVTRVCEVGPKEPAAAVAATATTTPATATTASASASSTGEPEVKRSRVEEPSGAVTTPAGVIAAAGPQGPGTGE
UniProt P52655, sequence (P52655 whole entry, looked up): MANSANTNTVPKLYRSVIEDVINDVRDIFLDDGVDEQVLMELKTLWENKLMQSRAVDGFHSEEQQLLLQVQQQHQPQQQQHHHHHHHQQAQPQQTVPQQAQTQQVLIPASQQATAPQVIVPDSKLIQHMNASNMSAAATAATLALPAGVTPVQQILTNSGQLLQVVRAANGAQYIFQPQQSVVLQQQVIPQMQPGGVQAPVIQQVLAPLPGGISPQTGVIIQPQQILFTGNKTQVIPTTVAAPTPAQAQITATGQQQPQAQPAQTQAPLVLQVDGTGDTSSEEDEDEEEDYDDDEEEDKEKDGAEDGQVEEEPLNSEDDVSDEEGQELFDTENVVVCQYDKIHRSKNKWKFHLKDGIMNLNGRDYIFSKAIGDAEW
UniProt P63218, sequence (P63218 whole entry, looked up): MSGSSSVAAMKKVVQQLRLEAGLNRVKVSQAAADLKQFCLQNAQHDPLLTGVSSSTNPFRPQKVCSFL

With GTF2A1 (UniProt P52655), the log2 fold change in assay [1] is 0.04; in assay [2] it was -0.021; in assay [3], -0.01; in assay [4], -0.004; in assay [5] it was -0.006.

In the case of HDHD2 (UniProt Q9H0R4), the log2 fold change in assay [1] was -0.044; in assay [2], 0.006; in assay [3], -0.003; in assay [4], 0.03; in assay [5], -0.031.

ICAM1 (UniProt P05362): the log2 fold change in assay [1] was -0.005; in assay [2], 0.021; in assay [3], 0.049; in assay [4], 0.012; in assay [5], 0.031.

In the case of GALNT2 (UniProt Q10471), the log2 fold change in assay [1] was 0.008; in assay [2], 0.057; in assay [3], 0.001; in assay [4] it was 0.007; in assay [5] it was -0.004.

As to GAGE12F (UniProt P0CL80), the log2 fold change in assay [1] is -0.016; in assay [2] it was 0.137; in assay [3], 0.109; in assay [4], -0.089; in assay [5] it was 0.012.

With FBXO3 (UniProt Q9UK99), the log2 fold change in assay [1] was 0.006; in assay [2], -0.03; in assay [3], 0.033; in assay [4], 0.055; in assay [5], 0.127.

IDH3A (UniProt P50213): the log2 fold change in assay [1] was -0.029; in assay [2] it was 0.018; in assay [3] it was 0.026; in assay [4], -0.025; in assay [5], -0.005.

Regarding GTF2E1 (UniProt P29083), the log2 fold change is -0.086 in assay [1]; 0.089 in assay [2]; 0.136 in assay [3]; -0.052 in assay [4]; 0.034 in assay [5].

For FBL (UniProt P22087), the log2 fold change in assay [1] was 0.095; in assay [2], -0.267; in assay [3], -0.126; in assay [4], 0.18; in assay [5] it was 0.074.

Consider GCLM (UniProt P48507), for which the log2 fold change in assay [1] is -0.014; in assay [2] it was 0.062; in assay [3], 0.108; in assay [4] it was 0; in assay [5], -0.053.

Regarding GTF3C5 isoform 3 (UniProt Q9Y5Q8), the log2 fold change in assay [1] is -0.097; in assay [2], -0.082; in assay [3] it was 0.103; in assay [4], 0.049; in assay [5], -0.159.

As for FBXO42 (UniProt Q6P3S6), the log2 fold change is -0.022 in assay [1]; 0.017 in assay [2]; 0.094 in assay [3]; 0.141 in assay [4]; 0.077 in assay [5].

Turning to HIP1 (UniProt O00291), the log2 fold change in assay [1] is 0.137; in assay [2], -0.009; in assay [3] it was 0.106; in assay [4], 0.019; in assay [5], 0.045.

On to FOXK1 (UniProt P85037), for which the log2 fold change was 0.104 in assay [1]; -0.042 in assay [2]; 0.253 in assay [3]; -0.402 in assay [4]; 0.049 in assay [5].

In the case of HMGN1 (UniProt P05114), the log2 fold change in assay [1] was 0.042; in assay [2] it was -0.023; in assay [3] it was -0.119; in assay [4], 0.027; in assay [5] it was 0.048.

As for GMEB1 (UniProt Q9Y692), the log2 fold change is 0.02 in assay [1]; 0.084 in assay [2]; -0.007 in assay [3]; 0.024 in assay [4]; 0.022 in assay [5].

Consider GLUL (UniProt P15104), for which the log2 fold change in assay [1] is -0.015; in assay [2] it was 0.005; in assay [3], 0; in assay [4] it was -0.007; in assay [5], 0.02.

Regarding FUBP3 (UniProt Q96I24), the log2 fold change was 0.009 in assay [1]; 0.002 in assay [2]; 0.017 in assay [3]; 0.065 in assay [4]; 0.006 in assay [5].

For FUCA1 (UniProt P04066), the log2 fold change in assay [1] was -0.001; in assay [2] it was 0.058; in assay [3], 0.03; in assay [4] it was 0.018; in assay [5], 0.053.

On to FIS1 (UniProt Q9Y3D6), for which the log2 fold change was 0.047 in assay [1]; 0.021 in assay [2]; 0.035 in assay [3]; -0.081 in assay [4]; -0.011 in assay [5].

Regarding GOPC (UniProt Q9HD26), the log2 fold change in assay [1] is -0.315; in assay [2], -0.016; in assay [3] it was 0.018; in assay [4], 0.169; in assay [5], -0.054.

Consider GMEB2 (UniProt Q9UKD1), for which the log2 fold change in assay [1] is 0.037; in assay [2] it was 0.073; in assay [3], 0.068; in assay [4], -0.007; in assay [5], -0.016.

As to GNG5 (UniProt P63218), the log2 fold change in assay [1] is 0.044; in assay [2], 0.063; in assay [3], 0.012; in assay [4], -0.064; in assay [5] it was 0.018.

Regarding GABARAPL2 (UniProt P60520), the log2 fold change in assay [1] was 0.037; in assay [2] it was 0.035; in assay [3], 0.039; in assay [4], -0.038; in assay [5], -0.055.

For the target HMG20A (UniProt Q9NP66), the log2 fold change in assay [1] was 0.07; in assay [2] it was -0.085; in assay [3] it was 0.048; in assay [4], 0.048; in assay [5] it was 0.536 (active).
